Experimental data published in PubChem BioAssay (NCATS).
Some of the results follow. Inconclusive results are not listed. Active and inactive are the calls of the source. Calls come from the whole dose curve; as a rule, active = well fitted inhibition curve with a large enough effect; inconclusive = small, poorly fitted or top-dose-only effect; inactive = flat fitted curve, though single readings scatter.

Biological target: Fructose-bisphosphate aldolase (Giardia intestinalis (strain ATCC 50803 / WB clone C6)) (UniProt A8B2U2)
Assay: qHTS Assay for Inhibitors of Fructose-1,6-bisphosphate Aldolase from Giardia Lamblia: Primary screen confirmation (AID 2787);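 note: aldolase product measured through coupled diaphorase step turning resazurin into fluorescent resorufin; nearly all actives have a fitted effect of over 45% in size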
Conditions: purified Giardia aldolase enzyme activity; series mostly up to 57.5 µM
Text: NIH Chemical Genomics Center [NCGC]
NIH Molecular Libraries Probe Production centers Network [MLPCN]
Assay Provider: Osnat Herzberg, University of Maryland
The objective of this project is to obtain compounds that inhibit Giardia lamblia growth. G. lamblia is a human pathogen which afflicts impoverished nations; it is the most common cause of outbreaks of diarrhea in the United States. During the course of our study of potential drug targets in Giardia, we have identified the Class II (Zn2+ functions in electrophilic catalysis) fructose-1,6-bisphosphate aldolase (FBPA) as an excellent candidate for drug targeting. FBPA is a key glycolytic pathway enzyme, essential for G. lamblia survival. The human FBPA belongs to the Class I aldolases, which have a different substrate binding site structure and a radically different catalytic mechanism (employing a lysine-Schiff base intermediate). Therefore, affinity-based or mechanism-based inhibitors of the Giardia FBPA are expected not to interfere with the catalytic function of the human FBPA.
A glyceraldehyde-3-phosphate dehydrogenase/triose phosphate isomerase/NAD/arsenate coupled assay was adapted to the 1536-well HTP format for use in the primary screen. This was done by coupling it to a diaphorase/resazurin/resorufin reaction that can be monitored by fluorescence (excitation, 544 nm; emission, 590 nm). Compounds identified in this screen will be further evaluated by coupling the glycerol-3-phosphate/triose phosphate isomerase/NADH assay to a phenazine methosulfate/tetranitroblue tetrazolium color reaction. False positives due to the dehydrogenases and diaphorase inhibition will be eliminated, and selectivity assay will triage inhibitors of mammalian triose phosphate isomerase and the Class I FBPA. G. lamblia FBPA inhibitors identified by the in vitro analyses will be examined for growth inhibition of Giardia trophozoites, and for cytotoxicity in human cells.
The present assay was used to confirm hits from the primary screen.
Step,Parameter,Value,Description
1,Enzyme reagent,2 uL,40 nM FBPA w/ 30uM ZnCl2
2,Compound,23 nL,3.68 nM-57.5 uM final concentration
3,Time,10 min,RT Incubation
4,Substrate/detection Reagent,2 uL,Substrate + enzyme coupling system + AmpLite Red kit
5,Time,20 min,RT Incubation
6,Detector,525 nm/598 nm (Fluorescence),ViewLux Fluorescence Read (Read 1)
1,Medium-binding black solid-bottom Kalypsys plates. FRD or Kalypsys dispenser, 2 uL of FBPA enzyme. Bottle kept at 4C.
2,Compound Library (10 mM ,1:5 dilution). Pin-transferred for a [final] range of 3.68 nM-57.5 uM.
4,FRD or Kalypsys dispenser, 2 uL of reaction mixture. Bottle kept at 4C and covered in foil to protect from light.
6,ViewLux Protocol 1194; Excitation filter wheel A (525/20 Pol; BODIPY TMR FP), Emission filter wheel B (598/25 S; BODIPY TMR FP S).
Keywords: Fructose-bisphosphate aldolase, FBPA , Giardia lamblia , Giardia, HTS, Inhibitors

Chain of Fructose-bisphosphate aldolase (Giardia intestinalis (strain ATCC 50803 / WB clone C6)) (A8B2U2 whole entry, looked up): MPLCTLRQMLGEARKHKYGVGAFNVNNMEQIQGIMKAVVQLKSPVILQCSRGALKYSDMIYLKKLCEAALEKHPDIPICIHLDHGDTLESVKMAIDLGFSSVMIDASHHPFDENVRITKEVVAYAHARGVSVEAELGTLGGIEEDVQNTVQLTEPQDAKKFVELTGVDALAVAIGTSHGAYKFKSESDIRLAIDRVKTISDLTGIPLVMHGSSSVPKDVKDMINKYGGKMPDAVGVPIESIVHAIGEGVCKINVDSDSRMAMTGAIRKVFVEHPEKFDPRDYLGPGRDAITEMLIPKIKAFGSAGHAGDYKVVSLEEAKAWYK

outcome, inactive:
Cc1ccc(OCCCCc2c(C)n[nH]c2C)cc1
COc1ccc(N=Nc2c(-c3ccc(OC)cc3)[nH]oc2=O)cc1
CCN(CC(=O)Nc1ccc(S(=O)(=O)N2CCCC2)cc1)CC(=O)Nc1cccc(OC)c1
O=C1CCCN1CCCNC(=S)Nc1ccc(F)c(Cl)c1
O=S(=O)(c1ccc(NC(=S)NN=C(C2CC2)C2CC2)cc1)N1CCOCC1
O=C(O)Cn1c(Cc2ccccc2)nc2ccccc21
Cc1cc(C)n(-c2ccc(Cl)c(C(=O)O)n2)n1
CCN1CCc2c(C#N)c(NCc3ccccc3)nc(NCCO)c2C1
C=C(C)CNC(=S)N/N=C/c1ccccc1OCC(=O)O
C/C(=N\NC(N)=S)c1cccnc1
O=C(Nc1ccccc1Cl)O/N=C(/c1ccccc1)c1ccccn1
CSc1n[nH]c(=S)n1N
O=c1nc(N/N=C/c2ccco2)cn[nH]1
Clc1cccc(CN2COc3c(cc(Cl)c4cccnc34)C2)c1
COc1ccc(CN2CCN(Cc3ccc(OC)c(OC)c3OC)CC2)cc1
Cc1cccc(-c2nnc(SCC(=O)O)n2Cc2ccccc2)c1
CCc1ccc2c(c1)C1(NN=C(c3ccccc3)S1)C(=O)N2 (stereo not given)
O=[N+]([O-])c1cc([N+](=O)[O-])c2cccnc2c1O
C=CCc1cc(C)ccc1OCCCn1ccnc1
Cc1nc2ccc(NC(=S)N3CCC(C)CC3)cc2nc1C
CCN(CC(=O)NC(=O)NCc1ccccc1)Cc1nc2ccccc2c(=O)[nH]1
CNC(=S)N/N=C/c1ccc(N2CCOCC2)s1
COCCN(C(=S)Nc1ccccc1OC)C1CCN(C(C)C)CC1
Cn1nnc(NC(=S)NC(=O)c2ccccc2)n1
CC(C)(c1ccccc1)c1ccc(OCCN2CCCC2)cc1
O=c1[nH]c(=S)[nH]c2[nH]c(=S)[nH]c12
CC(=O)NC1CCN(CC(=O)Nc2nccs2)CC1
O=[N+]([O-])c1ccc2nc(-c3ccccn3)[nH]c2c1
Cc1cc(C)nc(N/N=C/c2ccc([N+](=O)[O-])o2)n1
COc1ccc(C(=O)NC(=S)N2CCCCC2c2cccnc2)cc1OC (stereo not given)
O=C(CN1CCN(Cc2ccccc2)CC1)Nc1ccc(F)c(F)c1
CC1CCCN(S(=O)(=O)c2ccc(C(=O)Nc3nnc(-c4ccncc4)o3)cc2)C1 (stereo not given)
COc1cc(CN2CCN(Cc3ccc(C)cc3)CC2)c([N+](=O)[O-])cc1OC
CN1C(=O)/C(=C\c2ccc(-c3ccccc3)o2)SC1=S
CN(C)CCOc1ccc(Cl)cc1C(C)(C)C
COc1ccc(Cl)cc1C(=O)NNC(=O)c1nc2nc(C)cc(C)n2n1
Cc1ccc(C(=O)Nc2nnc(C3=COCCO3)o2)cc1C
CN1CCCc2cc(C#N)c(=O)[nH]c21
O=C(N/N=C/c1ccccn1)c1cccnc1
Oc1ccc2ccccc2c1N=Nc1nccs1
